A selection: hits, their analogues and other compounds. The true share with any hit is near 3.9%.
PLC-beta3 inh – PLC-beta3 (human) inhibition, primary screen; Q01970; 0.18% of 370,000 active; Purified PLC-beta3, fluorogenic substrate, fluorescence; AID 720704; inhibition, % at 12.2 µM; in the data active = inhibition above about 11%;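 note: 0% = median of compound wells on plate and 100% = full blocker control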
PLC-gamma1 inh – inhibitors of human phospholipase C gamma1; 0.84% of 370,000 active; purified PLC-gamma1, fluorogenic substrate, fluorescence; P19174; inhibition, % at 12.2 µM; in the data active = inhibition above about 9.5%
HIF activator – HIF pathway transcriptional activation; U2OS HRE-luciferase reporter, luminescence; normalized: DMSO 0%, desferrioxamine 100%; activation, % at 7.5 µM (by protocol); 0.32% of 300,000 active; AID 1910;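 active = mean activation of at least 10% of the iron chelator positive control signal, with at least half of replicates also reaching 10%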
HGIII-sPLA2 inh – Inhibits HGIII-sPLA2 liposome hydrolysis, primary screen; Q9NZ20; QFRET BODIPY PC-A2 liposome hydrolysis, fluorescence; inhibition, % at 12.2 µM; 0.56% of 370,000 active; AID 743126;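 active = inhibition above mean plus 3 SD of compounds lying within the high and low control bounds, cut at about 19% in these data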;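 note: 0% = median of test compound wells and 100% = no enzyme DMSO wells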
AHR act – activates the human aryl hydrocarbon receptor; AHR-responsive luciferase reporter cells, luminescence; activation, % at 5 µM; 2.5% of 320,000 active; AID 2796; in the data active = activation above about 47%;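 note: 0% = vehicle wells and 100% = reference agonist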
Yeast superoxide – lowers age-related superoxide in aged yeast cells | 0.18% of 330,000 active | superoxide response (% of plate mean), % at 10 µM | S. cerevisiae aged cells, superoxide DHE fluorescence; stronger effect = lower value | AID 2690;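 active = superoxide response under a set limit, about three screen SD below normal, cut at about 65% in these data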;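 note: yeast aged for seven days with compound at 30 °C before DHE staining; 100% = average MFI of all compound-treated wells on the plate with controls excluded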
* = called active by the depositor; ? = inconclusive; . = no result given.

SMILES	PLC-beta3 inh	PLC-gamma1 inh	HIF activator	HGIII-sPLA2 inh	AHR act	Yeast superoxide
CCOC(=O)N1CCN(C(=O)C[C@H]2C[C@@]3(C(=O)OC)C(=C[C@H](C4CCCC4)O[C@@H]3C)N(Cc3cccc4ccccc34)C2=O)CC1	1	4	.	-9	.	.
C/C(=N\Nc1ccccc1)c1cccc(N)c1	-22	-19	3	4	.	101
Cc1ccc(/C=N/NC(=O)c2ccoc2C)s1	-1	-2	2	2	56*	94
CC(C)/C=C1\CCc2c([nH]c3ccccc23)C1=O	-112	-74	1	-11	57*	107
Cc1c(NC(=O)c2ccc3c(c2)C(=O)N(CC2CCCO2)C3=O)cccc1C(=O)O (stereo not given)	0	0	0	1	4	108
COc1ccc(NC(=O)COC(=O)CCC(=O)c2cccs2)cc1OC	-4	3	.	-1	2	95
CN1CC(C(=O)O)Cc2c1ccc1ccccc21 (stereo not given)	-225	-154	-11	-1	54*	102
CC(=O)Nc1cccc(-c2csc(Nc3ccc(Cl)cn3)n2)c1	-10	-7	2	-25	11	101
Cc1ccc(N2NC(C)(c3cccs3)NC2=S)cc1 (stereo not given)	-3	0	5	17	52*	92
Cc1cc(C(=O)N/N=C/c2cc(N=Nc3ccccc3)ccc2O)n[nH]1	.	.	19*	.	3	109
COc1cc(NC(=O)c2ccc(Cl)cc2)c(OC)cc1Cl	-5	1	0	4	60*	87
CC(C)COc1ccc(C(=O)Nc2ccc([N+](=O)[O-])cc2)cc1	.	.	15*	.	3	124
Cc1ccc(/C(=N/Nc2ncnc3ccccc23)C(=O)O)cc1	-188	-129	?	2	59*	92
Cc1cc(C)cc(OCCCn2ccnc2)c1	-3	1	-3	-17	37	94
Cc1ccc(CN2CCCCC(NC(=O)c3cccc(F)c3)C2=O)cc1 (stereo not given)	-1	2	.	-3	.	.
O=C1CN(C(=O)C2CCCCC2)C=CN1CCc1ccccc1Br	1	-2	.	-58	.	.
Cc1cc(C)[n+](Cc2ccccc2)cc1C(N)=O	-2	-1	21*	1	-2	99
O=C(NCCCn1ccnc1)c1ccc(Cl)c(Cl)c1	-3	7	-1	-6	51*	90
c1csc(-c2csc(-c3cccs3)n2)c1	-9	-3	4	-1	25	102
C/C=C/c1ccc([C@H]2[C@@H](CN(CC(C)C)S(=O)(=O)c3ccccc3[N+](=O)[O-])N(C(=O)Nc3cccc(OC)c3)[C@H]2CO)cc1	-2	-1	.	-8	.	.
COc1ccc(-c2[nH]c(-c3ccc(Cl)cc3)nc2SCC(=O)Nc2nccs2)cc1	-4	-1	0	4	62*	95
Cn1ccsc1=NC(=O)c1ccc(S(C)(=O)=O)c([N+](=O)[O-])c1	-4	3	0	5	62*	108
Cc1cccc(Sc2ccc([N+](=O)[O-])cc2[N+](=O)[O-])n1	1	4	0	9	1	112
Fc1ccc(-c2nc3nc4ccccc4nc3n2Cc2ccco2)cc1	-27	-26	1	-6	38	148
O=C(Nc1ccccc1Oc1ccccc1)c1cccc([N+](=O)[O-])c1	4	3	0	1	77*	90
SMILES	PLC-beta3 inh	PLC-gamma1 inh	HIF activator	HGIII-sPLA2 inh	AHR act	Yeast superoxide
CN1CCc2c(sc(/N=C/c3c[nH]c4ccccc34)c2C(N)=O)C1	-143	-92	1	-1	76*	98
Oc1ccc(/C=N/NC(=S)Nc2cccnc2)cc1O	-14	-14	-1	12	79*	104
Cc1onc(-c2ccccc2)c1C(=O)NNC(=O)c1ccccc1O	-8	-2	0	7	78*	97
CCCCNC(=O)c1nc(-c2cnc(C)cn2)oc1-c1ccc(Cl)cc1	-132	-100	.	-4	.	.
C/C(=N/NC(=O)c1ccc(Br)o1)c1cccc(NC(=O)c2ccc(C)o2)c1	-3	-1	2	-4	51*	94
CNc1cc([N+](=O)[O-])ccc1N/C=C/C(=O)c1cccs1	1	2	1	3	74*	104
Cc1cc(O)cc(=O)n1-c1cccc([N+](=O)[O-])c1	0	0	.	2	.	.
O=S(=O)(Nc1ccc(-c2nc3cccnc3s2)cc1)c1ccc(Cl)s1	-395	-323	2	-43	69*	104
COc1ccc(CC(=O)NNC(=S)NCC2CC2)cc1OC	-5	1	30*	8	0	111
COc1ccc(OC)c2c1sc(=NC(=O)c1cccc(N3C(=O)CCC3=O)c1)n2C	-3	-1	0	-1	70*	139
CC(C)NC(=O)C1CCN(c2cncnc2)CC1	-9	-4	.	12	.	.
O=C(NCc1ccccc1)OC1CC2CC1[C@H]1CCCCN1C2 (stereo not given in full)	-3	-3	.	-1	.	.
O=C1NC(=O)C2C3C=CC(C12)C1C(=O)NC(=O)C31 (stereo not given)	2	8	.	11	.	.
COc1ccccc1-c1nc(=S)c(C(C)=O)c(C)[nH]1	-5	2	-1	-7	54*	121
Cc1sc2cc3c(c(C(=O)c4ccccc4)[n+]2c1C)-c1cccc2cccc-3c12	-91	-70	11*	19	7	100
COC(=O)[C@]12CCCCC=C1N(Cc1ccc(OC)cc1)C(=O)[C@@H]2CC(=O)N1CCN(C(=O)c2ccco2)CC1	0	1	.	-5	.	.
Cc1ccccc1CCN1CCCC(CN(C)C(=O)c2ccc3ncccc3c2)C1 (stereo not given)	5	0	1	-9	-2	101
Cc1[nH]c2ccccc2c1CC(=O)Nc1ccc(Oc2cccnc2)cc1	-7	-6	.	-33	.	.
FC(F)(F)COc1nc(N2CCOCC2)nc(N(c2ccccc2)c2ccccc2)n1	-32	13*	0	-1	1	89
COc1ccc(NC(=O)C(=O)NNC(=O)C(C)Oc2ccc(Cl)cc2Cl)cc1 (stereo not given)	-1	0	0	5	0	88
Cc1cc(C)c(OCCCn2ccnc2)c(C)c1	0	1	-17	-17	.	100
COc1cccc(-c2cnc3c(NC(C)=O)cc(-c4ccsc4)cn23)c1	-51	-39	.	1	.	.
c1ccc(-c2ccc(-c3nc(-c4cccnc4)no3)cc2)cc1	0	0	1	-1	-9	83
C/C(=N\N=c1/sc2ccccc2n1C)c1ccc(N2CCOCC2)cc1	0	1	9	4	53*	110
OCc1ccc(N=Nc2ccccc2)cc1	6	4	10*	5	-4	109
CCc1nc(SCC(=O)c2ccccc2)c2ccccc2n1	-14	-12	?	-15	51*	86
CC(C)CCn1cnc2c([nH]c3cccc(Cl)c32)c1=O	-1	-2	1	13	60*	83

Screens deposited in PubChem BioAssay by several laboratories.
